Compounds without any hit were thinned out: in the full panel of roughly 83,000, 20% have a hit.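 Testing used 96-well plates and a 48-hour single-concentration exposure. Example: -40 means 40% of the starting cells died.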 A number with no mark means an inactive call. The source made the active and inactive calls. How the source made its calls: active means growth percent below 10; inactive means the rest.
Legend:
Assay in all cases: NCI-60 one-dose screen, 48 h (100 = growth as untreated, 0 = no growth, -100 = all killed)
Conditions in all cases: 10 µM unless noted
HCT-15 colon = test system: HCT-15 colon
HT29 colon = test system: HT29 colon
SNB-75 CNS = test system: SNB-75 CNS
SNB-19 CNS = test system: SNB-19 CNS
U251 CNS = test system: U251 CNS
PC-3 prostate = test system: PC-3 prostate
SK-MEL-5 melanoma = test system: SK-MEL-5 melanoma
UACC-62 melanoma = test system: UACC-62 melanoma
LOX IMVI melanoma = test system: LOX IMVI melanoma
SK-MEL-28 melanoma = test system: SK-MEL-28 melanoma
EKVX NSCLC = test system: EKVX NSCLC
SN12C renal = test system: SN12C renal
UO-31 renal = test system: UO-31 renal
ACHN renal = test system: ACHN renal
CAKI-1 renal = test system: CAKI-1 renal
A498 renal = test system: A498 renal
CCRF-CEM leukemia = test system: CCRF-CEM leukemia
MOLT-4 leukemia = test system: MOLT-4 leukemia
TK-10 renal = test system: TK-10 renal
SK-MEL-2 melanoma = test system: SK-MEL-2 melanoma

SMILES | growth (HCT-15 colon) | growth (HT29 colon) | growth (SNB-75 CNS) | growth (SNB-19 CNS) | growth (U251 CNS) | growth (PC-3 prostate) | growth (SK-MEL-5 melanoma) | growth (UACC-62 melanoma) | growth (LOX IMVI melanoma) | growth (SK-MEL-28 melanoma) | growth (EKVX NSCLC) | growth (SN12C renal) | growth (UO-31 renal) | growth (ACHN renal) | growth (CAKI-1 renal) | growth (A498 renal) | growth (CCRF-CEM leukemia) | growth (MOLT-4 leukemia) | growth (TK-10 renal) | growth (SK-MEL-2 melanoma)
CNC(=O)c1cc(-c2ccc(NC(=S)Nc3cc(C(F)(F)F)cc(C(F)(F)F)c3)cc2)nc2cccnc12 | 107% | 108% | 49.1% | 104% | 103% | 80.6% | 92.7% | 95.3% | 93.9% | 103% | 70% | 86.7% | 59.7% | 101% | 71.4% | 47.2% | 94.5% | 88% |  | 
CN(C)CCNC(=O)c1ccc(-c2nc3ccc4[nH]ncc4c3c3c2CCC3)cc1 | 17.2% | 12.6% | 40.3% | 9.44% (active) | 25.3% | 3.49% (active) | 7.44% (active) | 15.8% | -61% (active) | 21.9% | 15.3% | 7.23% (active) | 18.2% | 12.8% |  | -63.6% (active) | 3.51% (active) | 7.28% (active) | 22.1% | 
CCN(CC)c1ccc(NC2=C(Cl)C(=O)c3nc(C)ccc3C2=O)cc1 | -52.7% (active) | 104% |  | 102% | 94.3% | 74.2% | 79.3% | 95.2% | -71.6% (active) | 37.5% | -5.94% (active) | 64% | -60% (active) | -61.2% (active) | 51.7% | 104% | 0.0595% (active) | 0.296% (active) | 164% | 84.9%
COc1ccc(CCN2C(=O)CSC2=S)cc1 | 56.9% | 104% | 94.6% | 96.6% | 102% | 88.8% |  | 94.2% | 30.3% | 93.9% | 96% | 88.8% | 92% | 99.1% | 82.1% |  | 75.3% | 94.6% | 65.1% | 
Cc1ccc2sc3c(c2c1)OC(N)=C(C#N)C3c1ccc(Cl)cc1 (stereo unspecified) | 30.3% | 67.3% | 81.6% | 89.9% | 96.3% | 71.1% |  | 45.7% | 86.9% | 75.2% | 70.9% | 93.3% | 75.9% | 87.4% | 60.4% |  | 75.7% |  |  | 
COc1cccc(C(=O)Nc2cccc(C#Cc3cccc4[nH]nc(N)c34)c2)c1 | 28.9% | 37.5% | 3.74% (active) | 98.5% | 68% | 32.7% |  | 57.6% | 37% | 67.7% | 80.9% | 71.6% | 56.4% | 51% | 52.4% |  | 28.5% |  | 96.5% | 
Cn1ccnc1C(=O)/C=C/c1ccc(CNC(=O)c2ccc(S(F)(F)(F)(F)F)cc2)cc1 | -5.91% (active) | 10.4% |  | 3.58% (active) | 8.6% (active) | 26.4% | 61.3% | 31.2% | -80.3% (active) | 82.4% | 40% | 25.6% | 34.7% | 49.8% | 47% | 73.5% | 2.63% (active) | 0.864% (active) | 91.1% | 92.9%
CN1CCC(n2cc(Nc3ncc4c(=O)n(-c5c(Cl)cccc5Cl)cc(Br)c4n3)cn2)CC1 | 17.1% | 6.54% (active) | 17.1% | 41.7% | 27.6% | 51.3% |  | 77.8% | 11.9% | 63.4% | 57.4% | 20.7% | 22.2% | 24% | 20% |  | 8.75% (active) | 13% | 47% | 
N#Cc1cccc(CN2CCC3=C(C2)C(=O)N(Cc2ccc(Cl)cc2)C2=NCCN23)c1 | 17.3% | 30.8% | 60.9% | 23.7% | 23.3% | 24.1% | 13.1% | 29.9% | 47.5% | 48.3% | 26.8% | 23.9% | 35.5% | 33.2% |  | 15% | 33.1% | 53.2% | 52.3% | 
O=C1/C(=C/C=C/c2ccco2)SC(=S)N1c1ccccc1 | 56.9% | 83.6% | 101% | 86.3% | 49.8% | 71.3% |  | 70.7% | 26% | 79.9% | 81.2% | 79.1% | 42.9% | 67.3% | 86.8% |  | 41.3% | 60.2% | 95.5% | 
COc1ccc2c(c1)c(CC(=O)[Se]CCC#N)c(C)n2C(=O)c1ccc(Cl)cc1 | -64.7% (active) | -31.2% (active) | -30.1% (active) | -45.2% (active) | 1.11% (active) | 17.4% | -73.4% (active) | 41.3% | -50.4% (active) | -1.32% (active) | -82.5% (active) | -82.6% (active) | -21.7% (active) | 5.57% (active) |  | -42.9% (active) | 5.22% (active) | 0.134% (active) | -74.7% (active) | 
Cc1ccc2sc3c(c2c1)OC(N)=C(C#N)C3c1cccc(F)c1 (stereo unspecified) | 6.97% (active) | -19.6% (active) | -0.701% (active) | 35% | 2.42% (active) | 9.24% (active) |  | 18.3% | 8.96% (active) | 51.3% | 44.6% | 10.4% | 25.9% | 20.6% | 16.5% |  | 16.1% | 17.5% | 36.1% | 
Cc1cc(C)cc(C(=O)Nc2cccc(C#Cc3cccc4[nH]nc(N)c34)c2)c1 | 33.8% | 41.7% | 40.3% | 99.5% | 72.2% | 33.6% |  | 60.5% | 43.2% | 72% | 89.3% | 71.5% | 62.2% | 56.2% | 55.3% |  | 30.5% | 27% | 92.9% | 
NC(N)=Nc1ccc(Oc2cccc(Nc3ccc(Cl)cc3)c2)cn1 | -48.7% (active) | 4.94% (active) | 22.9% | 23.8% | -71.2% (active) | -77.5% (active) | 48.8% | 43.3% | -96.9% (active) | 49.4% | 16.1% | 12.3% | 39.1% | 30.9% | 27.3% | -4.07% (active) | -6.22% (active) | -12.8% (active) |  | 
Cc1ccc(N2C(=O)/C(=C/C=C/c3ccco3)SC2=S)cc1 | 88.4% | 102% | 98.1% | 92.4% | 93.8% | 73.3% |  | 89% | 96.2% | 95.8% | 95.4% | 91.4% | 84% | 101% | 90.4% |  | 61.2% | 9.93% (active) | 117% | 
COc1cc(OC)c(S(N)(=O)=O)cc1C(=O)/C=C/c1ccc(C)cc1 | 6.96% (active) | 9.47% (active) | 1.82% (active) | 33.3% | 14.5% | 19.1% |  | 33.8% | 1.84% (active) | 58.7% | 45.6% | 11.4% | 34.7% | 29.7% | 21.9% |  | 16.7% | 21.1% |  | 
CNC(=O)c1cc(Oc2ccc3nc(NC(=O)c4cccc(OC(F)(F)F)c4)sc3c2)ccn1 | 81.7% | 86% | 45.5% | 81.3% | 84.3% | 73% |  | 78.4% | 85.2% | 85.3% | 79.6% | 78.7% | 95.7% | 75.2% | 73.9% |  | 71.2% | 73.3% | 101% | 
CNCc1cccc2c1OCCCCCCC(C)(O)CC(C)(C)S(=O)(=O)c1ccc(cc1)-c1cnc(N)c(n1)C(=O)N2 (stereo unspecified) | -20.6% (active) | -8.67% (active) | 84% | 33% | -70.9% (active) | 16% |  | 1.85% (active) | -59.4% (active) | 13.5% | 62.7% | 16.6% | 23.7% | 10% (active) | 17.6% |  | 4.37% (active) | 2.61% (active) | 65.4% | 
